Laboratory results taken from PubChem BioAssay AID1159580 (chemical genetic matrix, 2015).
Where “and” joins values, the source holds several entries; their conditions need not be identical. Equal values may be shown once. In all, about 5,500 compounds went through this assay and about 2,000 (36%) were called active. Inconclusive results (about 18%) are left out. Rule as the data show it: active = normalized growth mostly below about 0.91 (no sharp cut-off); inconclusive = no clear call, values can overlap the other calls; inactive = mostly above about 0.92. The list shows a part of the results.

Experiment: chemical genetic growth profiling, strain panel (AID 1159580);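 also: tested at 20 µM; growth read once vehicle control cultures reached saturation at 30 °C; 1 = growth at the plate median or of vehicle wells; lower values mean less growth of the strain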
Details: S. cerevisiae deletion strains, growth OD

Measured: normalized growth

O=C(O)CCC(=O)OC[C@@H](NC(=O)C(Cl)Cl)[C@H](O)c1ccc([N+](=O)[O-])cc1
inactive: locus YAL021C, strain ccr4, stronger effect = lower value 0.99 | locus YAL026C, strain drs2, stronger effect = lower value 0.993 | locus YAL030W, strain snc1, stronger effect = lower value 0.981 | locus YBL061C, strain skt5, stronger effect = lower value 0.971 | locus YBR009C, strain hhf1, stronger effect = lower value 0.956 | locus YBR021W, strain FUR4, stronger effect = lower value 1.02 | locus YBR023C, strain chs3, stronger effect = lower value 0.976 | locus YBR171W, strain sec66, stronger effect = lower value 0.962 | locus YBR229C, strain ROT2, stronger effect = lower value 0.951 | locus YBR231C, strain swc5, stronger effect = lower value 1 | locus YBR279W, strain paf1, stronger effect = lower value 0.989 | locus YCL011C, strain gbp2, stronger effect = lower value 0.942 | locus YCL016C, strain dcc1, stronger effect = lower value 0.953 | locus YCL029C, strain bik1, stronger effect = lower value 0.986 | locus YCL061C, strain MRC1, stronger effect = lower value 0.981 | locus YCL069W, strain vba3, stronger effect = lower value 0.982 | locus YCR088W, strain abp1, stronger effect = lower value 0.986 | locus YDL005C, strain med2, stronger effect = lower value 0.984 | locus YDL035C, strain GPR1, stronger effect = lower value 0.974 | locus YDL040C, strain nat1, stronger effect = lower value 0.996 | locus YDL074C, strain BRE1, stronger effect = lower value 0.98 | locus YDL101C, strain DUN1, stronger effect = lower value 0.995 | locus YDL134C, strain PPH21, stronger effect = lower value 0.964 | locus YDL185W, strain tfp1, stronger effect = lower value 0.96 | locus YDL192W, strain arf1, stronger effect = lower value 0.979 | locus YDR001C, strain nth1, stronger effect = lower value 0.975 | locus YDR069C, strain doa4, stronger effect = lower value 1.01 | locus YDR101C, strain arx1, stronger effect = lower value 0.963 | locus YDR137W, strain rgp1, stronger effect = lower value 0.963 | locus YDR150W, strain NUM1, stronger effect = lower value 0.982 | locus YDR159W, strain sac3, stronger effect = lower value 0.997 | locus YDR162C, strain NBP2, stronger effect = lower value 0.93 | locus YDR195W, strain ref2 1 | locus YDR297W, strain sur2, stronger effect = lower value 0.964 | locus YDR318W, strain mcm21, stronger effect = lower value 0.99 | locus YDR334W, strain swr1, stronger effect = lower value 0.945 | locus YDR335W, strain msn5, stronger effect = lower value 0.973 | locus YDR388W, stronger effect = lower value 0.983 | locus YDR392W, strain spt3, stronger effect = lower value 0.914 | locus YDR502C, strain sam2, stronger effect = lower value 0.991 | locus YEL003W, strain gim4, stronger effect = lower value 0.982 | locus YEL037C, strain rad23, stronger effect = lower value 0.991 | locus YEL061C, strain CIN8 (second series), stronger effect = lower value 0.987 | locus YEL061C, strain CIN8, stronger effect = lower value 0.988 | locus YER015W, strain faa2, stronger effect = lower value 0.989 | locus YER016W, strain bim1, stronger effect = lower value 0.988 | locus YER110C, stronger effect = lower value 0.964 | locus YER111C, strain swi4, stronger effect = lower value 0.982 | locus YER155C, strain BEM2 (second series), stronger effect = lower value 1.04 | locus YER155C, strain BEM2, stronger effect = lower value 0.989 | locus YER167W, strain BCK2, stronger effect = lower value 0.997 | locus YFR010W, strain ubp6, stronger effect = lower value 0.979 | locus YGL078C, strain dbp3, stronger effect = lower value 0.995 | locus YGL167C, strain pmr1, stronger effect = lower value 0.974 | locus YGL173C, strain kem1, stronger effect = lower value 0.967 | locus YGL227W, strain vid30, stronger effect = lower value 0.977 | locus YGL240W, strain doc1, stronger effect = lower value 1 | locus YGL248W, strain PDE1, stronger effect = lower value 1.01 | locus YGL253W, strain hxk2, stronger effect = lower value 0.968 | locus YGR135W, strain pre9, stronger effect = lower value 1.03 | locus YGR229C, strain SMI1, stronger effect = lower value 0.969 | locus YGR252W, strain gcn5, stronger effect = lower value 1.07 | locus YHR013C, strain ard1, stronger effect = lower value 0.955 | locus YHR027C, strain rpn1, stronger effect = lower value 0.956 | locus YHR030C, strain SLT2, stronger effect = lower value 0.974 | locus YHR079C, strain IRE1 (second series), stronger effect = lower value 0.989 | locus YHR079C, strain IRE1, stronger effect = lower value 0.961 | locus YHR094C, strain hxt1, stronger effect = lower value 0.979 | locus YHR129C, strain ARP1, stronger effect = lower value 0.982 | locus YHR142W, strain chs7, stronger effect = lower value 0.926 | locus YHR200W, strain rpn10, stronger effect = lower value 0.981 | locus YIL066C, strain RNR3, stronger effect = lower value 0.947 | locus YIL073C, strain SPO22, stronger effect = lower value 0.988 | locus YIL125W, strain kgd1, stronger effect = lower value 0.983 | locus YIR030C, strain dcg1, stronger effect = lower value 0.98 | locus YJL092W, strain hpr5, stronger effect = lower value 0.981 | locus YJL095W, strain BCK1 (second series), stronger effect = lower value 0.972 | locus YJL095W, strain BCK1, stronger effect = lower value 1.04 and 0.971 | locus YJL115W, strain asf1, stronger effect = lower value 0.969 | locus YJL129C, strain trk1, stronger effect = lower value 0.968 | locus YJL134W, strain LCB3, stronger effect = lower value 0.982 | locus YJL154C, strain vps35, stronger effect = lower value 0.975 | locus YJL164C, strain tpk1, stronger effect = lower value 0.968 | locus YJL166W, strain qcr8, stronger effect = lower value 0.964 | locus YJL168C, strain set2, stronger effect = lower value 0.983 | locus YJL187C, strain SWE1 (second series), stronger effect = lower value 1 | locus YJL187C, strain SWE1, stronger effect = lower value 0.975
